The values below come from PubChem BioAssay AID587 (National Center for Advancing Translational Sciences (NCATS), 2007).

In all, about 59,000 compounds went through this assay and about 35 (0.06%) were called active. Another 19% or so got no clear call; they are omitted. Rule as the data show it: active = max dye-equivalent concentration above about 10 nM; inconclusive = between about 1.1 nM and that limit; inactive = weaker than that. For the sample, actives were picked, then their nearest neighbours and some compounds at random.

The assay in a line: qHTS Assay for Spectroscopic Profiling in Texas Red Spectral Region. The conditions noted are these: Compound fluorescence, Texas Red channel, 547/618 nm; hits give high values. From the text:
NIH Molecular Libraries Screening Centers Network [MLSCN] NIH Chemical Genomics Center [NCGC] […] Occasionally, the artifactual effect may originate from the compound#s own spectral or other biophysical properties which generally tend to track its assay concentration. Pre-screening/profiling the library with respect to the compounds# spectral properties should help one exclude false positives early on. While the most informative fluorescent profiling data set is obtained by performing a full excitation and emission scan of each well by using a monochromator-based plate reader, such an approach is practical only on a very limited scale as scanning each well requires long time. An alternative approach, applied here, is to perform plate reader scans using selected excitation and emission wavelength pairs to generate a multidimensional relational database that correlates compound concentration and the respective relative fluorescence intensity at a given wavelength set. A standard curve of Texas Red (TR) present on each plate as six-point concentration series, was used to compute a normalized fluorescence response, termed dye-equivalent concentration, for each compound at each concentration.
NCGC Assay Protocol Summary: Buffer: 100 mM Tris buffer, pH 8.0 Dye standard plate: The wells in columns 1 through 4 of a Kalypsys polypropylene 1536-well compound plate were filled with standard solutions of fluorophore corresponding to the spectral region of interest. Solutions of TR were placed in the following wells: U1, V1: 3 mM, U2, V2: 300 uM, U3, V3: 30 uM, U4, V4: zero (DMSO), W1, X1: 3 uM, W2, X2: 900 nM, W3, X3: 300 nM, W4, X4: zero (DMSO). Assay Steps: Six uL of buffer were dispensed to 1536-well Greiner black plates. Compounds and dye standards (23 nL) were transferred via Kalypsys PinTool. The plates were incubated for 15 min at room temperature, and then read on ViewLux (Perkin-Elmer) High-throughput CCD imager using 547 nm and 618 nm excitation and emission filter set. Keywords: NIH Roadmap, MLSCN, MLI, MLSMR, qHTS, NCGC, Texas Red, Fluorescent Profiling.
In general terms: In qHTS, concentration-response curves come from the screen itself.
Take `CN1CCN2c3ccccc3Cc3ccccc3[C@@H]2C1`: the max dye-equivalent concentration result was “inactive”.

On to `COc1ccc(C(=O)n2nc(-c3ccc(C)cc3)nc2N)cc1OC`, for which the max dye-equivalent concentration entry was “inactive”.

As to `CN1CCN(S(=O)(=O)c2ccc(NC(=O)C3CCCO3)cc2)CC1` (stereo unspecified), the max dye-equivalent concentration entry was “inactive”.

As for `COc1ncc2nc(-c3ccc(Cl)cc3)c(=O)n(-c3ccccc3)c2n1`, the max dye-equivalent concentration result was “inactive”.

With `Cn1cccc1C(=O)NC(=O)COC(=O)Cc1coc2ccc3ccccc3c12`, the max dye-equivalent concentration result is “inactive”.

As to `Cc1nn(-c2ccccc2)c(CC(C)(C)C(=O)O)c1C(=O)O`, the max dye-equivalent concentration entry is “inactive”.

In the case of `CN1CCN(c2ncc3nc(-c4ccc(Cl)cc4)c(=O)n(-c4ccccc4)c3n2)CC1`, the max dye-equivalent concentration entry is “inactive”.

Consider `Cc1nc2cnc(Nc3ccccc3)nc2n(Cc2ccc(F)cc2)c1=O`, for which the max dye-equivalent concentration entry is “inactive”.

As for `CCOC(=O)CCc1c(C)c(C#N)c2[nH]c3ccccc3n2c1=O`, the max dye-equivalent concentration result was “inactive”.

Consider `O=C(COc1ccc2c3c(c(=O)oc2c1)CCC3)NC1CCCCC1`, for which the max dye-equivalent concentration result is “inactive”.

In the case of `CS(=O)(=O)NCc1ccc(C(=O)NCc2ccccc2)cc1`, the max dye-equivalent concentration result is “inactive”.

For the compound `O=C(O)COc1c(Cl)cc(Cl)c2cccnc12`, the max dye-equivalent concentration entry was “inactive”.

In the case of `c1cncc(CNc2ccnc(-c3ccc4c(c3)OCO4)n2)c1`, the max dye-equivalent concentration result was “inactive”.

Regarding `Cc1cc(N2C(=O)C(=O)/C(=C(/O)c3ccc(Cl)cc3)C2c2cccc(Br)c2)no1` (stereo unspecified), the max dye-equivalent concentration result was “inactive”.

Take `COCCn1c(=O)c(-c2cccs2)nc2cnc(N3CCN(C)CC3)nc21`: the max dye-equivalent concentration result is “inactive”.

`CN(c1ccccc1)c1ccc(/C=c2\s/c(=C(/C#N)C(=O)C(C)(C)C)n(Cc3ccco3)c2=O)cc1`: the max dye-equivalent concentration was 54 nM (active).

With `CCNc1ncc2nc(CCc3ccccc3)c(=O)n(-c3ccc(OC)cc3)c2n1`, the max dye-equivalent concentration result is “inactive”.

Regarding `O=C(Cn1ccc(=O)[nH]c1=O)Nc1ccc(C(=O)O)c(O)c1`, the max dye-equivalent concentration entry is “inactive”.

Turning to `COCCn1c(=O)c(-c2cccc(F)c2)nc2cncnc21`, the max dye-equivalent concentration result is “inactive”.

In the case of `Cc1nc2cnc(N3CCN(C)CC3)nc2n(CCC#N)c1=O`, the max dye-equivalent concentration entry was “inactive”.

As to `COc1ccc(Cl)cc1NC(=O)c1oc(C)nc1C`, the max dye-equivalent concentration entry was “inactive”.

For the compound `CN/C(=C\[N+](=O)[O-])NCCSCc1csc(CN(C)C)n1`, the max dye-equivalent concentration entry was “inactive”.

On to `COCCn1c(=O)c(-c2cc(F)cc(F)c2)nc2cnc(N3CCNCC3)nc21`, for which the max dye-equivalent concentration entry is “inactive”.

For `CSc1ncccc1C(=O)OCC(=O)N1CCOCC1`, the max dye-equivalent concentration result was “inactive”.

Regarding `CCOc1ccc(-c2nnn(CC(=O)N3CCN(c4ccc(OC)cc4)CC3)n2)cc1OCC`, the max dye-equivalent concentration entry was “inactive”.

For the compound `Cc1nc(NCCN)c(C#N)c2c1COC(C)(C)C2`, the max dye-equivalent concentration result was “inactive”.

In the case of `CO[C@@H]1/C=C\O[C@]2(C)Oc3c(C)c(O)c4c(O)c(c(CN(C)C)c(O)c4c3C2=O)NC(=O)/C(C)=C\C=C[C@@H](C)[C@@H](O)[C@H](C)[C@@H](O)[C@H](C)[C@H](OC(C)=O)[C@@H]1C`, the max dye-equivalent concentration entry is “inactive”.

As to `O=C(NCC1CCCO1)C(C(=O)c1ccccc1)n1cc(Cl)ccc1=O` (stereo unspecified), the max dye-equivalent concentration entry was “inactive”.

As to `COCCn1c(=O)c(-c2ccccc2)nc2cnc(N3CCOCC3)nc21`, the max dye-equivalent concentration entry was “inactive”.

For the compound `Cn1c(=S)c2[nH]c(SCCCc3ccccc3)nc2n(C)c1=O`, the max dye-equivalent concentration result is “inactive”.

For the compound `CCCS(=O)(=O)C(=C1Nc2ccccc2N1)S(=O)(=O)CCC`, the max dye-equivalent concentration entry is “inactive”.

For the compound `O=S(=O)(c1ccccc1)N1CCC2(CC1)CN(Cc1nccs1)C2`, the max dye-equivalent concentration entry is “inactive”.

For `CC(NCCO)C(=O)C12CC3CC(CC(C3)C1)C2` (stereo unspecified), the max dye-equivalent concentration entry is “inactive”.

On to `CS(=O)(=O)Nc1cccc(-c2cncnc2Nc2ccccc2)c1`, for which the max dye-equivalent concentration entry was “inactive”.

On to `CC[C@H](c1ccccc1)c1cc(C(C)(C)C)cc(C(C)(C)C)c1O`, for which the max dye-equivalent concentration result is “inactive”.

For the compound `COCCNc1cc(-c2c(C)noc2C)ncn1`, the max dye-equivalent concentration result is “inactive”.

Regarding `COc1ccc(-n2ncc3c(N4CCc5ccccc54)ncnc32)cc1`, the max dye-equivalent concentration result is “inactive”.

Turning to `CN(Cc1ccco1)c1ncncc1-c1ccoc1`, the max dye-equivalent concentration entry was “inactive”.

`CCOC(=O)c1cnc2sccn2c1=O`: the max dye-equivalent concentration entry is “inactive”.

Turning to `COc1ccc(-c2c3c(=O)n(C)c(=O)n(C)c3cn2NC(C)=O)cc1`, the max dye-equivalent concentration entry is “inactive”.

Turning to `COc1ccc(N2CCN(Cc3cc(=O)oc4ccc5ccccc5c34)CC2)cc1`, the max dye-equivalent concentration entry is “inactive”.

In the case of `COC(=O)CNC(=O)c1ccc2c(c1)S(=O)(=O)c1ccccc1C2=O`, the max dye-equivalent concentration result was “inactive”.

For the compound `CS(=O)(=O)N(CC(=O)NCc1ccco1)c1ccc2c(c1)OCO2`, the max dye-equivalent concentration entry was “inactive”.

Consider `CC(C)C(=O)Nc1cccc(C(=O)Nc2ccc3c(c2)OCO3)c1`, for which the max dye-equivalent concentration entry is “inactive”.

Take `COc1ccc(NS(=O)(=O)c2ccc(NC(=O)C(C)(C(F)(F)F)C(F)(F)F)cc2)nn1`: the max dye-equivalent concentration entry is “inactive”.

With `Cc1oc(-c2cccc(Cl)c2)[n+]([O-])c1C`, the max dye-equivalent concentration result was “inactive”.

As to `Cc1cnc(CNc2cc(-c3c(C)noc3C)ncn2)cn1`, the max dye-equivalent concentration result is “inactive”.

In the case of `O=C1CC2(CCCCC2)Oc2ccc(OCC(=O)N3CCOCC3)cc21`, the max dye-equivalent concentration entry was “inactive”.

For the compound `C=C(C)CSc1nc(N)c2c3c(sc2n1)CCC3`, the max dye-equivalent concentration entry was “inactive”.

Turning to `O=C(NCc1ccccn1)c1cc2ccccc2oc1=O`, the max dye-equivalent concentration result was “inactive”.

In the case of `CCOc1ccc(C2C(C(=O)O)c3ccccc3C(=O)N2CCN2CCOCC2)cc1` (stereo unspecified), the max dye-equivalent concentration entry was “inactive”.

For the compound `CCc1ccc2oc(=O)cc(CN3CCCCC3C)c2c1` (stereo unspecified), the max dye-equivalent concentration entry is “inactive”.

For the compound `O=C(Nc1ccccc1F)c1cc(S(=O)(=O)N2CCCCC2)cs1`, the max dye-equivalent concentration result is “inactive”.

Turning to `CCOC(=O)C1CCCCN1Cc1ccc(OC)c(OC)c1OC` (stereo unspecified), the max dye-equivalent concentration result is “inactive”.

Consider `COc1ccc(C(C)=O)cc1COC(=O)Cn1cnc2ccccc2c1=O`, for which the max dye-equivalent concentration entry is “inactive”.

Take `COCCn1c(=O)c(CCc2ccccc2)nc2cncnc21`: the max dye-equivalent concentration entry was “inactive”.
